Experimental findings from PubChem BioAssay are described below.

Each structure is given as a SMILES string. Results filed as inconclusive are left out. The source made the active and inactive calls. Unless noted, no stated cut-off is given here; in the data, active means inhibition above about 31%; inactive means the rest.

One may read the viability as a read-out of living cells in per cent, often relative to untreated cells. What is called inhibition is the change of the read-out against control, counted positive when it falls.

Test [1] can be described thus: HUVEC growth inhibition – cell-based, human, primary screen (AID 575;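 active means viability at or below 30% in both replicate assays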;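 further: 100% = median of untreated cell wells with 0.1% DMSO on each plate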). Particulars: HUVEC proliferation, CellTiter-Glo luminescence, 72 h; at 10 µM; stronger effect = lower value. A general note: ATP-based viability assays read luminescence as a measure of living cells.
Test [2] can be described thus: H69AR cell proliferation blockers – human, duplicate replicates, primary screen (AID 580;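 active means viability at or under a set limit in both replicates, limit being median viability minus 3 SD, cut at about 48% in these data, passing the limit was not always enough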;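 further: 100% = mean luminescence of untreated wells and 0% = no signal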). Particulars: H69AR lung tumor cells viability, ATP luminescence, 72 h; at 10 µM; stronger effect = lower value.
A short description of test [3]: MRP1 drug-resistance reversers in H69AR cells – cell-based, doxorubicin co-treatment, pilot screen (AID 601;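 active means viability loss from added drug above about 55%, and viability with drug at most 40%, in both replicates, limit read from the data, passing the limit was not always enough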). Particulars: CellTiter-Glo, 72 h, at 10 µM; for differential viability (reversal): stronger effect = higher value.
Test [4] can be described thus: yeast transport mutant growth inhibition pilot in 384-well plates, post-Golgi transport modulator project (AID 636). Particulars: absorbance 615 nm, about 18 h, stronger effect = higher value.
Test [5] in a line: growth suppression of yeast trafficking mutant, preliminary HTS, modulators of trafficking downstream of Golgi apparatus project, 1536-format plate, OD 615 nm (AID 637; in the data active means inhibition above about 30%). The note with it: yeast transport mutant growth, absorbance 615 nm, 18 h; stronger effect = higher value.
The nature of test [6]: S. cerevisiae growth inhibition in permissive medium (OD615), pilot counter-assay for S. cerevisiae lifespan shortening project, permissive growth control (AID 705;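 active means growth inhibition above 25% in both replicates, a cutoff set 3 SD above the mean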). Particulars: OD615, 24 h, at 10 µM, stronger effect = higher value.
Test [7] is described as follows: S. cerevisiae growth inhibition in restrictive medium, OD615, pilot screen, restrictive growth control, yeast lifespan reduction project (AID 706;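 active means growth inhibition above a set limit, 3 SD over mean compound inhibition, in both replicates, cut at about 43% in these data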;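 further: modified DeaD lifespan yeast strain shifted to restrictive glucose medium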). Particulars: OD615, 48 h, at 10 µM, stronger effect = higher value.
Test [8] can be described thus: doxorubicin toxicity protection in MRP-1 cells – H69AR cells, CellTiter-Glo, duplicate, MRP-1 activator project, pilot screen (AID 807;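 active means viability increase at or above a cutoff of the median across tested compounds plus 3 SD, cut at about 8.5% in these data, passing the limit was not always enough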;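 further: compound pretreatment 18-22 h then 72 h combined with doxorubicin; 0% = doxorubicin alone and 100% = vehicle without doxorubicin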). Particulars: H69AR viability with doxorubicin, CellTiter-Glo luminescence; at 10 µM; stronger effect = higher value.
Test [9] can be described thus: viability of HCT116 without oncogenic beta-catenin – human colon tumor cells, pilot screen (AID 823;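 active means cell viability at or below a set limit in both duplicate runs, the limit being the all-compound median minus 4 SD, cut at about 23% in these data, passing the limit was not always enough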;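 further: 0% = wells killed by 20 µM Hyamine and 100% = untreated DMSO cell wells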). The note with it: HCT116 beta-catenin knockout viability, CellTiter-Glo, 60 h; at 10 µM; stronger effect = lower value.
Test [10] is described as follows: viability of PTEN-null HCT116 cells – cell-based, HCT116 clonal line, CellTiter-Glo, pilot screen (AID 824;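 active means viability at or below 27.92% in each of two runs, the all-compound median minus 4 SD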;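 further: 0% = 20 µM Hyamine control and 100% = vehicle cell control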). The note with it: HCT116 PTEN-deleted viability, 60 h, at 10 µM, stronger effect = lower value.
A short description of test [11]: RAM pathway blockade in budding yeast – dse1pr::URA3 reporter, 5-FOA selection, pilot screen (AID 869;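 active means inhibition over a set limit, the all-compound mean plus 3 SD, in both replicate runs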;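 further: 0% = DMSO wells with no growth and 100% = 10 µM 1-NA-PP1 with full growth; RAM network block rescues cells from 5-FOA so hits raise OD615 growth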). Particulars: S. cerevisiae dse1pr::URA3 5-FOA growth, OD615, 2 d; at 10 µM; stronger effect = higher value; strain carries analog-sensitive mutant Cbk1 kinase.
A short description of test [12]: RAM signaling pathway blockade in yeast – S. cerevisiae, Pdr1DBD-CYC8 efflux-inhibited sensitized strain, primary screen (AID 1298;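 active means RAM network inhibition above 8.4% in each of two replicates, 3 SD over the compound average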;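 further: 0% = DMSO untreated cells without growth and 100% = 10 µM 1-NA-PP1 full growth; higher means more yeast growth rescued from 5-FOA killing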). The note with it: S. cerevisiae cbk1-as DSE1-URA3 strain, 5-FOA growth OD615, 2 d; at 50 µM; stronger effect = higher value.
Where [13] appears, read: H69AR cells + 2 uM doxorubicin, measured here: viability with 2 uM doxorubicin, stronger effect = lower value.
Where [14] appears, read: H69AR cells, compound alone cytotoxicity.

Turning to `O=C(CCCCCn1c(=O)[nH]c2ccsc2c1=O)N1CCCCC1`, the viability in [1] is 102% (inactive); in test [2] it was 95% (inactive); in [3] (setting [13]), 89.2%; in test [3] (setting [14]), 95%; in test [9], 96.9% (inactive); in test [10], 99% (inactive). Also, the differential viability (reversal) in test [3] (H69AR cells + 2 uM doxorubicin) was 5.84% (inactive). The inhibition was -2.5% (inactive) in [4], 7.62% (inactive) in test [5] and 0.36% (inactive) in test [11]. The growth inhibition is 1.02% (inactive) in test [6] and -1.91% (inactive) in test [7]. The viability increase in [8] is -1.28% (inactive). Also, the RAM network inhibition in test [12] was -0.43% (inactive).
As for `CCc1cc2c(NCCC(=O)O)ncnc2s1`, the viability in test [1] was 83.3% (inactive); in test [2], 97.6% (inactive); in test [3] (setting [13]) it was 91.7%; in [3] (setting [14]), 97.6%; in [9], 101% (inactive); in test [10], 99.6% (inactive). In addition, the differential viability (reversal) in test [3] (H69AR cells + 2 uM doxorubicin) is 5.87% (inactive). For the same compound, the inhibition in test [4] was -3.51% (inactive); in [5], -0.48% (inactive); in test [11], 3.42% (inactive). Moreover, the growth inhibition in [6] is -7.78% (inactive); in [7], -13.1% (inactive). Besides, the viability increase in [8] is -1.99% (inactive). In test [12], the RAM network inhibition is 2.49% (inactive).
`O=C1CC(c2ccco2)CC(O)=C1C=NCCN1CCNCC1` (stereo not given): the viability in test [1] was 103% (inactive); in test [2] it was 95.6% (inactive); in [3] (setting [13]), 92.3%; in test [3] (setting [14]), 95.6%; in [9], 91% (inactive); in [10], 101% (inactive). The differential viability (reversal) in test [3] (H69AR cells + 2 uM doxorubicin) was 3.35% (inactive). In addition, the inhibition was 0.13% (inactive) in test [4], 5.56% (inactive) in [5] and 0.405% (inactive) in test [11]. The growth inhibition in test [6] was -10.2% (inactive); in test [7] it was 3.51% (inactive). The viability increase in test [8] was 0.26% (inactive). In test [12], the RAM network inhibition was 1.52% (inactive).
In the case of `Cc1cc2ncn(C(=O)N3CCOCC3)c2cc1C`, the viability was 95.4% (inactive) in test [1]; 92.2% (inactive) in [2]; 84.6% in [3] (setting [13]); 92.2% in test [3] (setting [14]); 97.3% (inactive) in test [9]; 97.3% (inactive) in test [10]. Further, in test [3] (H69AR cells + 2 uM doxorubicin), the differential viability (reversal) is 7.56% (inactive). Also, the inhibition in test [4] was -2.47% (inactive); in test [5] it was -6.03% (inactive); in [11], 1.22% (inactive). Further, the growth inhibition in test [6] was 0.665% (inactive); in test [7], -2.19% (inactive). The viability increase in [8] was -1.25% (inactive). The RAM network inhibition in test [12] is 4.08% (inactive).
Turning to `COC(=O)c1cccc(NC(=O)C2COc3ccccc3O2)c1C` (stereo not given), the viability in [1] is 116% (inactive); in test [2], 100% (inactive); in test [3] (setting [13]) it was 91.4%; in test [3] (setting [14]) it was 100%; in test [9] it was 106% (inactive); in test [10], 99% (inactive). Besides, the differential viability (reversal) in test [3] (H69AR cells + 2 uM doxorubicin) was 8.78% (inactive). Besides, the inhibition was -1.71% (inactive) in test [4], -6.98% (inactive) in test [5] and -0.07% (inactive) in test [11]. Moreover, the growth inhibition in [6] was -14.9% (inactive); in test [7], -21.5% (inactive). Further, the viability increase in [8] was 0.68% (inactive). Also, in test [12], the RAM network inhibition was 3.78% (inactive).
As to `Cc1nnc(N(Cc2ccco2)C(=O)c2cccc(C#N)c2)s1`, the viability in test [1] is 84.1% (inactive); in test [2], 94.6% (inactive); in test [3] (setting [13]), 97.9%; in [3] (setting [14]) it was 94.6%; in test [9], 103% (inactive); in test [10] it was 98.5% (inactive). For the same compound, the differential viability (reversal) in [3] (H69AR cells + 2 uM doxorubicin) was -3.37% (inactive). Also, the inhibition in [4] was -1.69% (inactive); in test [5] it was -6.35% (inactive); in test [11], 1.8% (inactive). Besides, the growth inhibition in test [6] is -6.52% (inactive); in test [7], 6.42% (inactive). Moreover, the viability increase in test [8] is -0.66% (inactive). Also, in [12], the RAM network inhibition was 4.13% (inactive).
As for `CC(C(=O)Oc1ccc2c(c1)OCO2)N1C(=O)c2ccccc2C1=O` (stereo not given), the viability in test [1] is 79.5% (inactive); in [2] it was 84.3% (inactive); in test [3] (setting [13]) it was 94.4%; in test [3] (setting [14]), 84.3%; in test [9] it was 99.3% (inactive); in test [10], 105% (inactive). The differential viability (reversal) in [3] (H69AR cells + 2 uM doxorubicin) was -10.1% (inactive). The inhibition in [4] was -1.69% (inactive); in [5] it was 1.27% (inactive); in test [11] it was 1.38% (inactive). Also, the growth inhibition is -0.745% (inactive) in test [6] and 13.1% (inactive) in [7]. Also, the viability increase in test [8] was -1.6% (inactive). In addition, the RAM network inhibition in test [12] is 0.12% (inactive).
For the compound `COc1cc2[nH]c(=O)n(CCCCCC(=O)NCCCN3CCCC3=O)c(=O)c2cc1OC`, the viability in test [1] was 103% (inactive); in [2], 104% (inactive); in [3] (setting [13]) it was 92.9%; in [3] (setting [14]) it was 104%; in test [9], 103% (inactive); in test [10], 104% (inactive). Moreover, in [3] (H69AR cells + 2 uM doxorubicin), the differential viability (reversal) was 11.6% (inactive). Further, the inhibition in [4] is -5.39% (inactive); in test [5], -0.32% (inactive); in test [11] it was 1.91% (inactive). The values for the growth inhibition in test [6] and in test [7] were -1.87% (inactive) and -4% (inactive), respectively. Also, the viability increase in test [8] is 1.13% (inactive). In test [12], the RAM network inhibition is 6.37% (inactive).
Take `CCC(=O)Oc1ccc2c(C)cc(=O)oc2c1C`: the viability in test [1] was 91.1% (inactive); in test [2], 90.6% (inactive); in test [3] (setting [13]) it was 102%; in test [3] (setting [14]) it was 90.6%; in test [9], 102% (inactive); in test [10], 97% (inactive). In addition, the differential viability (reversal) in [3] (H69AR cells + 2 uM doxorubicin) is -11.8% (inactive). For the same compound, the values for the inhibition in test [4], in test [5] and in [11] were 0.39% (inactive), 9.21% (inactive) and 0.15% (inactive), respectively. Besides, the growth inhibition is -8.37% (inactive) in test [6] and 7.31% (inactive) in [7]. Moreover, the viability increase in [8] is -4.73% (inactive). For the same compound, the RAM network inhibition in test [12] is 3.51% (inactive).
For `O=C(c1ccc(NS(=O)(=O)c2cccs2)cc1)N1CCCCC1`, the viability is 72.9% (inactive) in test [1]; 89.9% (inactive) in [2]; 97.5% in [3] (setting [13]); 89.9% in test [3] (setting [14]); 93.8% (inactive) in test [9]; 96.8% (inactive) in test [10]. Moreover, in [3] (H69AR cells + 2 uM doxorubicin), the differential viability (reversal) was -7.68% (inactive). Also, the inhibition in [4] was -2.63% (inactive); in test [5], -9.05% (inactive); in test [11] it was 0.805% (inactive). In addition, the growth inhibition is 1.61% (inactive) in test [6] and -2.64% (inactive) in test [7]. In test [8], the viability increase is -1.41% (inactive). In addition, in [12], the RAM network inhibition was 1.56% (inactive).
